Data on 23 compounds can be found in PubChem BioAssay (Tox21).

Values joined by “and” are separate entries in the source; they are usually repeats but may differ in a detail not shown here. Equal entries are not always repeated. Active and inactive are the calls of the source. Unless noted, the call rests on the fitted dose curve; in most records, active means well fitted curve in the direction sought with a large enough effect in the repeat runs; inconclusive means weak or mixed curves; inactive means no such curve, though single readings can be large; an effect the other way counts as inactive or inconclusive. Non-standard residues stand in square brackets, D forms with d. Residues, ends and D or L forms follow the SMILES beside them. pGlu = O=C1CC[C@@H](C(=O)O)N1

Assay [1] can be described thus: qHTS assay to identify small molecule antagonists of the thyroid receptor (TR) signaling pathway - cell viability counter screen (AID 743064). Further: nearly all actives have a fitted effect of over 50% in size. Further: potency means the concentration at half of the fitted maximal effect. In a few lines:
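GH3.TRE-Luc rat pituitary cells dosed after 4 hr plating, co-stimulated with T3 at 1 nM final, incubated 23.5 h at 37 C. Viability measured in the same wells by CellTiter-Fluor fluorescence after 30 min further at 37 C.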

For assay [2], the system named is thyroid hormone receptor (rat, GH3 cells). Description: qHTS assay to identify small molecule agonists of the thyroid receptor (TR) signaling pathway (AID 743066; calls by dose curve; further: potency means the concentration at half of the fitted maximal effect). In general terms: qHTS replaces the single test concentration by a dilution series.
Assay [3] can be described thus: qHTS assay to identify small molecule antagonists of the estrogen receptor alpha (ER-alpha) signaling pathway - cell viability counter screen (AID 743074; calls by dose curve;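 further: HEK293 cells carrying ER-alpha-UAS-bla reporter stimulated with 17beta-estradiol; nearly all actives have a fitted effect of over 45% in size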).
The nature of assay [4]: qHTS assay to identify small molecule antagonists of the estrogen receptor alpha (ER-alpha) signaling pathway using the BG1 cell line - cell viability counter screen (AID 743081).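 Further: compound given together with 17beta-estradiol as the ER stimulus; nearly all actives have a fitted effect of over 45% in size.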
In assay [5] the target is Estrogen receptor (Homo sapiens) (UniProt P03372). As to the kind of experiment: qHTS assay to identify small molecule antagonists of the estrogen receptor alpha (ER-alpha) signaling pathway (AID 743069; active means well fitted curve in the direction sought with a large enough effect in the signal ratio in the repeat runs, not every such curve was filed as active; inconclusive means weak or mixed curves, or effect the other way; inactive means no such curve, though single readings can be large or run the other way; the % refers to the signal ratio; further: potency means the concentration at half of the fitted maximal effect). Summed up:
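ER-alpha-UAS-bla GripTite HEK293 line; 2% charcoal-stripped FBS overnight; plated, 4 hr 37C/5% CO2; cpd in DMSO + 17beta-estradiol, 18 hr 37C; LiveBLAzer B/G FRET substrate 2 hr RT; fluorescence intensity.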

For assay [6] the target is unchanged. As to the kind of experiment: qHTS assay to identify small molecule agonists of the estrogen receptor alpha (ER-alpha) signaling pathway (AID 743075; calls by dose curve;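 further: HEK293 GripTite cells with ER-alpha and UAS-driven beta-lactamase reporter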; further: potency means the concentration at half of the fitted maximal effect).
The target is the same in assay [7]. Description: qHTS assay to identify small molecule agonists of the estrogen receptor alpha (ER-alpha) signaling pathway using the BG1 cell line (AID 743079). Further: nearly all actives have a fitted effect of over 20% in size. Further: potency means the concentration at half of the fitted maximal effect. The note with it: BG1Luc4E2 cells, ERE-luciferase agonist, 22 h; activation: at 70.3 µM (top of the series).
The nature of assay [8]: qHTS assay to identify small molecule antagonists of the estrogen receptor alpha (ER-alpha) signaling pathway using the BG1 cell line (AID 743080; calls by dose curve;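 further: BG1 cells stimulated with 17beta-estradiol alongside compound; nearly all actives have a fitted effect of over 25% in size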; further: potency means the concentration at half of the fitted maximal effect). In a few lines:
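BG1-Luc-4E2 cells (endogenous full-length ER-alpha, 4xERE luciferase) hormone-starved 5 days in charcoal-stripped FBS, plated 4,000/well for 24 h, then compound plus 17beta-estradiol for 21.5 h at 37 C; ONE-Glo luminescence read.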

Assay [9] deals with Aromatase (Homo sapiens) (UniProt P11511). Description: qHTS assay to identify aromatase inhibitors (AID 743083). Further: nearly all actives have a fitted effect of over 55% in size. Further: potency means the concentration at half of the fitted maximal effect.
Assay [10] can be described thus: qHTS assay to identify small molecule antagonists of the thyroid receptor (TR) signaling pathway (AID 743065). Further: nearly all actives have a fitted effect of over 55% in size. Further: potency means the concentration at half of the fitted maximal effect. In a few lines: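 Antagonism measured as loss of luciferase signal in GH3 cells stably carrying a TRE-luciferase reporter, co-treated with compound and T3 (1 nM final) for 23.5 h at 37 C. Viability was read in the same well by CellTiter-Fluor.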

Aromatase (Homo sapiens), sequence (P11511 whole entry, looked up): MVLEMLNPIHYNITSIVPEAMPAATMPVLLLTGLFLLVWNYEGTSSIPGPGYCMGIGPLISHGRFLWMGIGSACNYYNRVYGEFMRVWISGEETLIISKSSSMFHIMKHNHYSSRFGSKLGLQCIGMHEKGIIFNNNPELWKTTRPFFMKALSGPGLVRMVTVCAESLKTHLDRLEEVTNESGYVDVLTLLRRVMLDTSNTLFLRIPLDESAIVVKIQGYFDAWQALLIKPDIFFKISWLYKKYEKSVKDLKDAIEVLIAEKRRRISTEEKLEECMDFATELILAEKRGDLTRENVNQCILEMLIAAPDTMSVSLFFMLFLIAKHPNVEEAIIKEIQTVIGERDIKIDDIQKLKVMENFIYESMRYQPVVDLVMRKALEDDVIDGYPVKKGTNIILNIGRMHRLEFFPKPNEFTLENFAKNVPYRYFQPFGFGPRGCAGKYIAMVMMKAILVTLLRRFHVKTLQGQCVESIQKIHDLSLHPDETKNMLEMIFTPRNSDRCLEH
Estrogen receptor (Homo sapiens), sequence (P03372 whole entry, looked up): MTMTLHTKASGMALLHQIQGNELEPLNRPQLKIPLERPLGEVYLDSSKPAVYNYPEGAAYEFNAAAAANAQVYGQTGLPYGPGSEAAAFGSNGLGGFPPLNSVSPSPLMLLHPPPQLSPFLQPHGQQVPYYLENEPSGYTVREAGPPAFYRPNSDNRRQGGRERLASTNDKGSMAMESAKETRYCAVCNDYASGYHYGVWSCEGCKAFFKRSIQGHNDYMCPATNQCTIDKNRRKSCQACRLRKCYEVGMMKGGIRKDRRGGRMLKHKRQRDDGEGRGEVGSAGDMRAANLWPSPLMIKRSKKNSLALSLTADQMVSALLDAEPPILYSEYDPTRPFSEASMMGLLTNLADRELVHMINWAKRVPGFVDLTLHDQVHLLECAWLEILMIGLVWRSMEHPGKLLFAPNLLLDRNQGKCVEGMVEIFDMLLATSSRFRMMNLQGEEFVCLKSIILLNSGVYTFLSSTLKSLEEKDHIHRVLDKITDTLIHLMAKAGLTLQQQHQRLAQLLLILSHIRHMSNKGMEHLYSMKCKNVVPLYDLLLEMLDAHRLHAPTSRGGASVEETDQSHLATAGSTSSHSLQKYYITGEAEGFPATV

With `CCOC(=O)Oc1c(OC)cc(C(=O)O[C@@H]2C[C@@H]3CN4CCc5c([nH]c6cc(OC)ccc56)[C@H]4C[C@@H]3[C@H](C(=O)OC)[C@H]2OC)cc1OC`, the Potency result in assay [1], in assay [2], in [3] and in assay [4] was “inactive” in each case.

For the compound `COC(=O)[C@H]1[C@H]2C[C@@H]3c4[nH]c5ccccc5c4CCN3C[C@H]2C[C@@H](OC(=O)c2cc(OC)c(OC)c(OC)c2)[C@@H]1OC`, the Potency in assay [1] was 26.6 µM (active); in assay [5], 2.39 µM [inconclusive] (active); in assay [8], 6.68 µM (active); in assay [9], 5.96 µM (active) and 29.8 µM (active). In addition, the Potency entry in assay [3], in assay [6], in assay [7] and in [4] was “inactive” in each case.

In the case of `CCC(=O)O[C@]1(C(=O)CCl)[C@@H](C)C[C@H]2[C@@H]3C[C@H](F)C4=CC(=O)C=C[C@]4(C)[C@@]3(F)[C@@H](O)C[C@@]21C`, the Potency entry in assay [1], in assay [2], in assay [3], in assay [4] and in assay [9] was “inactive” throughout.

Regarding `N#Cc1ccc2c(c1)N(CCCN1CCC(O)CC1)c1ccccc1S2`, the Potency in assay [1] was 9.44 µM (active). Further, the Potency result in assay [5], in assay [3], in assay [6], in [7], in [8] and in assay [4] was “inactive” in each case. Besides, in [9], the Potency result was “inactive”.

With `CC(=O)OC[C@H]1O[C@@H](O[C@H]2[C@H](O)[C@@H](OC(=O)c3ccccc3C(=O)O)[C@H](O)O[C@@H]2COC(C)=O)[C@H](O)[C@@H](OC(=O)c2ccccc2C(=O)O)[C@@H]1O`, the Potency result in assay [1], in [2], in assay [5], in [6], in assay [7] and in assay [8] was “inactive” throughout. Moreover, the Potency result in [4] and in assay [9] was “inactive” each time.

In the case of `COC1=C(C(=O)O)N2C(=O)[C@@H](NC(=O)[C@H](N)C3=CCC=CC3)[C@H]2SC1`, the Potency entry in assay [1], in assay [5], in [6], in assay [7], in assay [8] and in [4] was “inactive” throughout. Moreover, the Potency result in [9] was “inactive”.

Take `COc1cc(C)c(/C=C/C(C)=C/C=C/C(C)=C/C(=O)O)c(C)c1C`: the Potency entry in assay [1], in [3] and in [4] was “inactive” throughout. The Potency in [2] was 5.96 µM (active); in [6] it was 4.25 µM [inconclusive] (active); in [8], 0.473 µM (active).

For `CC1C(=O)CC2C3(C)CCC2(C(C)C(=O)O)C(=O)C13` (configuration not stated), the Potency entry in assay [1], in [5], in assay [3], in [6], in [7] and in assay [8] was “inactive” throughout. The Potency entry in assay [4] and in assay [9] was “inactive” each time.

Take `CCCCCCCCCCCCCCCCCC[N+](C)(C)CCC[Si](OC)(OC)OC`: the Potency entry in assay [10], in assay [2], in assay [5], in [3], in [8] and in [4] was “inactive” in each case. Moreover, the Potency result in assay [9] is “inactive”. In addition, the values for the Potency in assay [6] and in [7] were 23.9 µM [activator] (active) and 5.96 µM (active), respectively.

For `COC(=O)CCC[N+](C)(C)C`, the Potency entry in assay [1], in [3], in assay [4] and in [9] was “inactive” throughout.

As to `Nc1nc2c(c(=O)[nH]1)N(C=O)C(CNc1ccc(C(=O)N[C@@H](CCC(=O)O)C(=O)O)cc1)CN2` (some centres not stated), the Potency result in assay [1], in assay [3], in assay [4] and in assay [9] was “inactive” throughout.

As for `C#C[C@]1(O)CC[C@H]2[C@@H]3CCC4=CC(=O)CC[C@@H]4[C@H]3C(=C)C[C@@]21CC`, the Potency entry in [1], in [3] and in assay [9] was “inactive” each time. Moreover, the results for the Potency in assay [6] and in assay [7] were 2.39 µM [inconclusive] (active) and 1.88 µM (active), respectively.

As to `c1cnc2cc3c(cc2n1)[C@@H]1CNC[C@H]3C1`, the Potency entry in assay [10], in assay [2], in assay [5], in assay [3], in [6] and in assay [7] was “inactive” in each case. Further, the Potency entry in [8], in assay [4] and in assay [9] was “inactive” in each case.

As for `CC(C)Cc1ccc([C@@H](C)C(=O)NS(C)(=O)=O)cc1`, the Potency entry in [10], in assay [2], in [5], in assay [3], in assay [6] and in [7] was “inactive” in each case. Moreover, the Potency result in [8], in assay [4] and in [9] was “inactive” throughout.

On to `CC(CN(C)C)CN1c2ccccc2Sc2ccc(C(F)(F)F)cc21` (configuration not stated), for which the Potency in assay [1] was 8.41 µM (active). For the same compound, the Potency result in [3] and in [4] was “inactive” in each case.

For `C[N@+]12CCCC[C@@H]1CCC(=C(c1cccs1)c1cccs1)C2`, the Potency result in [10], in [2], in [5], in assay [3], in assay [6] and in assay [7] was “inactive” in each case. Further, the Potency result in assay [8], in assay [4] and in assay [9] was “inactive” each time.

For the compound `CC1=C[C@H](O)CC(C)(C)[C@H]1/C=C/C(C)=C/C=C/C(C)=C/C=C/C=C(C)/C=C/C=C(C)/C=C/C1=C(C)C[C@@H](O)CC1(C)C`, the Potency in assay [1] is 23.7 µM (active). The Potency entry in assay [3] and in assay [9] was “inactive” throughout.

Turning to `COc1cc([C@@H]2c3cc4c(cc3C(O[C@@H]3O[C@@H]5COC(c6cccs6)O[C@H]5[C@H](O)[C@H]3O)C3COC(=O)[C@@H]32)OCO4)cc(OC)c1O` (some centres not stated), the results for the Potency in [10] and in [5] were 0.531 µM (active) and 6.74 µM [inconclusive] (active), respectively. Moreover, the Potency result in [2], in assay [3] and in assay [6] was “inactive” each time.

On to `CC[C@H](C)[C@H](NC(=O)[C@H](Cc1ccccc1)NC(=O)[C@H](C)NC(=O)[C@H](CC(=O)O)NC(=O)[C@H](CCCCN)NC(=O)[C@H](CO)NC(=O)[C@@H]1CCCN1C(=O)[C@@H]1CCC(=O)N1)C(=O)NCC(=O)N[C@@H](CC(C)C)C(=O)N[C@@H](CCSC)C(N)=O` ([pGlu]PSKDAFIGLM-NH2), for which the Potency entry in assay [1], in [3], in assay [4] and in [9] was “inactive” in each case.

With `CCCCOC(=O)C(=O)Nc1cccc(-c2nn[nH]n2)c1`, the Potency entry in [1], in [3], in [6], in assay [7], in assay [8] and in assay [9] was “inactive” throughout.

For the compound `CC(C)(C)NCC(O)CSc1nc(-c2ccc(C(N)=O)s2)cs1` (configuration not stated), the Potency result in assay [10], in assay [2], in [5], in assay [3], in assay [6] and in assay [7] was “inactive” throughout. The Potency entry in assay [8], in [4] and in assay [9] was “inactive” each time.

For the compound `CN(C)CCC=C1c2ccccc2C(C)(C)c2ccccc21`, in assay [1], the Potency was 13.3 µM (active). Also, the Potency entry in assay [5], in assay [7], in [8] and in assay [4] was “inactive” each time.

Turning to `C[C@H](N)C(=O)N[C@@H](C)P(=O)(O)O`, the Potency result in assay [10], in assay [2], in assay [5], in assay [3], in [6] and in [7] was “inactive” in each case. The Potency entry in assay [8], in assay [4] and in assay [9] was “inactive” each time.
